Target: Glucose transporter (Leishmania mexicana) (UniProt O61059)
Assay: ST_JUDE_LEISH: Cytotoxicity at 2uM final concentration against transgenic Leishmania Mexicana promastigotes LmGT2 that are glucose transport deficient and complemented with the L. Mexicana glucose transporter 2. Activity is measured by DNA content using SYBR green in vitro
Type: functional

| Compound | inhibition |
| --- | --- |
| CC(C(=O)NC1CCN(c2ccnc(Nc3ccc(F)cc3)n2)C1)c1ccc(Cl)cc1 (stereo unspecified) | 2.7% |
| Cn1cc(CCNc2ccnc(N3CCC(c4ncc[nH]4)CC3)n2)c2ccccc21 | -2.28% |
| COc1ccc(OC)c(Cc2c(C)nc3nc(N)nc(N)c3c2C)c1 | -3.07% |
| CCCCCCn1ccc2c3c(N)nc(N)nc3ccc21 | 102% |
| COc1nc(-n2ccc(=N)cc2)nc2ccccc12 | 2.63% |
| CC1(C)CNCc2cc(NC(=O)/C=C/c3ccc(Cl)cc3)ccc21 | 2.38% |
| CN1CCC(NCc2ccc(-c3cccc(S(=O)(=O)NCCc4ccccn4)c3)cc2)CC1 | 1.83% |
| CC(C)[C@H](NC(=O)c1ccc(O)c(-c2ccc(Cl)c(Cl)c2)c1)C(=O)NCCN1CCCCC1 | -1.44% |
| CCOc1ccc(-n2nc3c(Cl)nnc(-c4ccccc4)c3c2-c2ccccc2)cc1 | 0.01% |
| COc1ccc2nccc([C@@H](O)CN3CCC(NCCOc4ccc(F)cc4Cl)CC3)c2c1 | 4.96% |
| CN(C)CCNCc1ccc(-c2ccc3c(Nc4ccc(F)cc4Cl)ccnc3c2)o1 | -0.47% |
| Cc1cccc2nc(-c3cccc(-c4ccc(NC(=O)Nc5ccc(F)c(F)c5F)cc4)c3)[nH]c12 | 3.22% |
| O=c1cc(NCCCNCc2cc(F)cc(C(F)(F)F)c2)[nH]c2ccccc12 | 4.38% |
| CCc1cc2c(=O)c(-c3nc(C)cs3)c([C@H](N)Cc3ccc(O)cc3)oc2cc1O | 7.8% |
| CCCC(C)Nc1nc(C)cc(N[C@@H](Cc2ccccc2)C(=O)NCc2cccc(F)c2)n1 (stereo partly specified) | 2.68% |
| CCOC(=O)c1ccc(NC(=O)Nc2ccc(-c3ccc(-c4nc5cccc(C)c5[nH]4)s3)cc2)cc1 | 0.88% |
